Reference: PubChem BioAssay (NCATS)
Records with an inconclusive call do not appear. Entries that show only a call come without a potency. Calls of active or inactive are those of the source. Calls follow the shape of the dose curve; as a rule, active = well fitted cell-killing curve with a large enough effect; inconclusive = small, poorly fitted or top-dose-only effect; inactive = flat fitted curve, though single readings scatter.

Experiment: Cell Viability - LYMP1-002 - Assay at 40 hr (AID 994); also: nearly all actives have a fitted effect of over 60% in size
Settings: LYMP1-002 lymphoblastoid cell viability; series mostly up to 92.2 µM
Description: NIH Chemical Genomics Center [NCGC]
NIH Molecular Libraries Screening Centers Network [MLSCN]
National Institutes of Environmental Health Sciences [NIEHS]
National Toxicology Program [NTP]
We have developed a 1536-well cell-based assay for quantitative high throughput screening (qHTS) against a number of cell lines to determine in vitro cytotoxicity of small molecules. This particular assay uses a human lymphoblastoid cell line (LYMP1-002) purchased from Coriell Institute for Medical Research.
NCGC Assay Protocol Summary:
The CellTiter-Glo luminescent cell viability assay (Promega) is a homogeneous method to measure the number of viable cells in culture. The end point readout of this assay is based on quantitation of intracellular ATP, an indicator of metabolic activity, using the luciferase reaction. Luciferase catalyzes the oxidation of beetle Luciferin to oxyluciferin and light in the presence of ATP. The luminescent signal is proportional to amount of ATP present.
Using the CellTiter-Glo luminescent cell viability assay, the amount of cellular ATP was measured in the lymphoblastoid cell line with complete culture medium following compound treatment for 40 hours. The assay was performed in opaque white Kalypsys 1536-well plates. In the screen, tetraoctylammonium bromide was used as positive control. Library compounds were measured for their ability to cause acute toxicity in the cell line, as reflected by a decrease in intracellular ATP levels, in a concentration-dependent manner. […] AC50 values were determined from concentration-response data modeled with the standard Hill equation.
qHTS protocol for CellTiter Glo lymphoblastoid cellular assay
[Step] [Parameter] [Value] [Description]
1. Reagent; 5 uL; 2500 lymphoblastoid cells/well
2. Time; 5 hr; 37 C incubation
4. Controls; 23 nL; Tetraoctylammonium bromide 6.4pM to 92 uM
5. Time; 40 hr; 37 C incubation
6. Reagent; 5 uL; CellTiter Glo reagent
7. Time; 30 min; Room Temperature
8. Detection; Luminescence; Viewlux plate reader
Keywords: cell viability, cytotoxicity, lymphoblastoid cell line, luminescence, NTPHTS, NTPHTS_NCGC, NIEHS, DSSTox, MLSMR, MLSCN, NIH Roadmap, qHTS, NCGC

Compound	Potency
Oc1cc(Cl)c(Cl)c(Cl)c1Cl	inactive
Clc1ccc(Cl)c(Cl)c1	inactive
ClCc1ccccc1	inactive
ClCCOCOCCCl	inactive
O=C(O)C(Br)Br	inactive
CCCCCc1cc(O)cc(O)c1	inactive
CCOP(=S)(OCC)SCCSCC	inactive
C=CCc1cc(OC)c2c(c1)OCO2	inactive
N#CC(Br)Br	inactive
CN(C)N=O	inactive
O=C(O)C(Cl)(Cl)Br	inactive
Nc1cccc(Cl)c1	inactive
O=[N+]([O-])/C=C/c1ccccc1	inactive
C=CC(=O)OCCN(C)C	inactive
Nc1ncc([N+](=O)[O-])s1	inactive
Cc1ccc(N)cc1N	inactive
CCC/C=N/O	inactive
NNC(N)=S	inactive
Clc1ccc(C(Cl)(Cl)Cl)c(Cl)c1	inactive
C[N+](=O)[O-]	inactive

Compound	Potency
CCC#N	inactive
CN(C)C(=O)Nc1ccc(Cl)cc1	inactive
ClCCOCCCl	inactive
C=CC(=O)OC	inactive
N#CCCCCC#N	inactive
c1ccc(NNc2ccccc2)cc1	inactive
ClC=CCl	inactive
NC1CCC(CC2CCC(N)CC2)CC1 (stereo not given)	inactive
CCN(N=O)C(N)=O	inactive
Nc1ccccc1-c1ccccc1	inactive
Nc1ccc(-c2ccccc2)cc1	inactive
ClC(Br)Br	inactive
O=S(=O)(O)F	inactive
CC(C)CC(C)N (stereo not given)	inactive
CCOS(C)(=O)=O	inactive
CCN(CC)N=O	inactive
ClCCCCl	inactive
O=[N+]([O-])c1cccc2c([N+](=O)[O-])cccc12	inactive
CCCCCCCCCCCCCl	inactive
C=C(C)CCl	inactive
